Compound activity deposited in PubChem BioAssay by National Center for Advancing Translational Sciences (NCATS).
Vaccinia mCherry = qHTS for Stage-Specific Inhibitors of Vaccinia Orthopoxvirus: mCherry Reporter Primary qHTS | Vaccinia virus mCherry reporter infection, fluorescence | Potency, µM (top dose mostly 36.5 µM), usual class: inhibitors | 310,000 tested, 0.63% active | AID 720579, 2013; calls by dose curve; tested in A549 cells; further: nearly all actives have a fitted effect of over 35% in size
MARV entry inh = qHTS for inhibitors of binding or entry into cells for Marburg Virus; 300,000 tested, 1.8% active; Potency, µM (top dose mostly 37.8 µM), actives largely listed as inhibitors; Marburg virus pseudotyped entry inhibition, cell reporter; calls by dose curve; tested in HEK293 cells
FMDV inh = High Throughput Screening for Foot and Mouth Disease Virus Antivirals; FMDV antiviral cell-based qHTS; 410,000 tested, 1.2% active; AID 1159524, 2015; Potency, µM (top dose mostly 57.9 µM), actives largely listed as inhibitors; calls by dose curve; tested in HEK293T cells; further: read-out not given here; nearly all actives have a fitted effect of over 45% in size
VACV Venus inh = qHTS for Stage-Specific Inhibitors of Vaccinia Orthopoxvirus: Venus Reporter Primary qHTS; Vaccinia virus Venus reporter expression, fluorescence; Potency, µM (top dose mostly 36.5 µM), usual class: inhibitors; 330,000 tested, 0.46% active; AID 720580, 2013; calls by dose curve; tested in A549 cells; further: nearly all actives have a fitted effect of over 30% in size
LASV entry inh = qHTS for Inhibitors of binding or entry into cells for Lassa Virus; Lassa virus pseudotype entry inhibition, cell reporter; Potency, µM (series often up to 37.9 µM), actives largely listed as inhibitors; 300,000 tested, 1.2% active; calls by dose curve; tested in HEK293 cells; further: nearly all actives have a fitted effect of over 50% in size
HCMV inh = qHTS Assay for inhibitors of the human cytomegalovirus (HCMV); AID 1259415, 2018; HFF cells, HCMV-luciferase reporter, 72 h; stronger effect = lower value; 410,000 tested, 4.5% active; activity change, negative = inhibition, % at 57.5 µM; in the data active means activity change below about -60%; inconclusive means no clear call, values can overlap the other calls; inactive means above about -39%
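Screen run at 2 compound doses on HFFs infected with reporter HCMV, MOI 1 PFU/cell. Luciferase activity from cell lysates at 72 h post infection gave inhibition relative to buffer-only and Salinomycin wells.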
Hits are given with their value; 0 = inactive; ? = inconclusive; - = no result given; ! = not active in a repeat; [ ] = remark or other dose. In the library only some 6.5% were active in any assay of this set; here they are far more common.

SMILES | Vaccinia mCherry | MARV entry inh | FMDV inh | VACV Venus inh | LASV entry inh | HCMV inh
COc1ccc(NC(=O)C2(C)CCN2Cc2ccccc2OC(F)F)cc1OC (configuration not stated) | 0 | - | 0 | 0 | - | 0
COc1ccc(N=NC2=C(O)CC(C)(C)CC2=O)cc1 | 0 | 0 | 0 | 0 | 0 | 0
Cc1nc(S(=O)(=O)N2CCN(c3cccc(Cl)c3)CC2)cn1C | 0 | - | 0 | 0 | 0 | 0
COc1ccc(NC(=O)c2ccc(-c3ccccc3)cc2)cc1S(=O)(=O)N1CCOCC1 | ? | 0 | 3.5µM | 0 | 0 | -68
COc1ccc(C[C@H]2CN3C(=NC[C@H]3Cc3ccccc3)N2CCNC(=O)CCC2CCCCC2)cc1 | 11µM | - | 0 | ? | - | ?
O=C(O)CSC1=NS(=O)(=O)c2ccccc21 | 0 | - | - | 0 | - | -
COc1ccc(CCNC(=O)c2cc3c(=O)n4ccccc4nc3n(CCN3CCOCC3)c2=N)cc1 | 0 | 2.8µM | 0 | 0 | ? | 0
COc1ccc2oc(=O)cc(CN3CCN(C(=O)c4ccccc4F)CC3)c2c1 | 0 | 0 | 0 | 0 | 0 | ?
O=C(Nc1ccc(OC(F)(F)F)cc1)C1CCN(S(=O)(=O)c2cccs2)CC1 | ? | 0 | ? | ? | 0 | -88
Cc1ccccc1CN1CCN(c2ncc(C(=O)NCCN(C)C)s2)C1=O | - | - | - | - | - | 0
COc1ccc(OC)c(-n2c(CN3CCC(C(N)=O)CC3)nc3ccccc3c2=O)c1 | - | 0 | 0 | - | 0 | 0
O=C(NCc1ccccc1)C(c1ccccc1)N(Cc1ccc2c(c1)OCO2)C(=O)Cc1cccs1 (configuration not stated) | ? | ? | 0 | 0 | 13µM | 0
Cc1cccc(NC(=S)NCC(c2cccnc2)N(C)C)c1 (configuration not stated) | 0 | 0 | 0 | 0 | 0 | -71
Cc1ccc(-c2nc(N3CCCC(C)C3)c3ccccc3n2)cc1 (configuration not stated) | 0 | 0 | 0 | 0 | 0 | 0
CN(c1ncnc(N)c1[N+](=O)[O-])C1CCS(=O)(=O)C1 (configuration not stated) | - | 0 | 0 | - | 0 | -74
Cc1cccc(N2C(=O)NC(=O)/C(=C\C=C\c3ccco3)C2=O)c1 | - | - | 7.1µM | - | - | 0
Cc1ccc2c3c(cccc13)-c1ccccc1C2=O | 0 | 0 | 0 | 0 | ? | 0
Cc1ccc(S(=O)(=O)Nc2ccccc2F)cc1C(=O)NNC(=O)c1ccccc1O | ? | 0 | 0 | 0 | ? | -87
Cc1ccc(/C=N/NC(=O)C(C)Oc2cccc3ccccc23)o1 (configuration not stated) | - | - | 0 | - | - | -66
CC1CCCN(CCOCCOc2ccc(Cl)cc2Br)C1 (configuration not stated) | - | 4.61µM | 0 | - | ? | 0
COc1ccc(-c2cc(=O)oc3c(O)c(O)ccc23)cc1 | 11µM | ? | 0 | ? | 0 | 0
COc1ccc(Cn2c(SCC(=O)N3CCN(c4ccc(F)cc4)CC3)nc3ccccc32)cc1 | 0 | 0 | 0 | 0 | - | -67
CC(=O)Nc1ccc(CCNC(=O)c2ccc3ccccc3c2O)cc1 | 0 | ? | 0 | 0 | 1µM | 0
COc1ccccc1C(=O)Nc1c(C(=O)N(CCN(C)C)Cc2ccco2)oc2ccccc12 | 0 | - | ? | 0 | 0 | -82!
COC(=O)c1cc(C)nc(Nc2nc(C(N)Cc3ccc(F)cc3)cs2)n1 (configuration not stated) | 0 | - | 0 | 0 | - | 0
SMILES | Vaccinia mCherry | MARV entry inh | FMDV inh | VACV Venus inh | LASV entry inh | HCMV inh
COC(=O)c1sc2cccc(F)c2c1S(=O)(=O)N1CCN(c2ccc(F)cc2)CC1 | 0 | - | 0 | 0 | 0 | 0
Cc1ccccc1CN1C(=O)c2ccccc2S(=O)(=O)c2ccc(C(=O)OCC3CCCO3)cc21 (configuration not stated) | 0 | - | 0 | 0 | 0 | 0
C/C=C/c1ccc2oc(-c3ccc(O)cc3)c(C)c2c1 | - | - | 0 | - | - | -
CC1CCN(S(=O)(=O)c2ccc(C(=O)Nc3nnc(C4CC4)o3)cc2)CC1 | ? | ? | 0 | 0 | ? | 0
C[C@H]1[C@@H](c2ccccc2)Oc2c(Cl)cccc2S(=O)(=O)N1C | - | ? | - | - | - | 0
Cn1c(=O)c2c(nc(N/N=C/c3ccncc3)n2Cc2ccccc2)n(C)c1=O | 0 | 0 | ? | 0 | 0 | 0
Cc1ccc(-c2ccc([C@@H]3[C@@H](CO)N4C(=O)CN(C(=O)c5ccncc5)C[C@H]34)cc2)cc1 | - | - | - | - | - | 0
CCC(C(=O)OC)n1cnc2c(cnn2-c2ccc(F)cc2)c1=O (configuration not stated) | 0 | 0 | 0 | 0 | 0 | 0
CC(=O)Oc1ccc(CC(C(=O)O)N2C(=O)c3ccccc3C2=O)cc1 (configuration not stated) | 0 | 0 | 0 | 0 | 0 | 0
COc1ccc(-n2cc(-c3ccccc3)c3c(=O)[nH]cnc32)cc1 | ? | ? | 0 | ? | 21µM | 0
Cc1ccccc1-n1cnc2c(sc3nc(N4CCOCC4)c4c(c32)CCCC4)c1=O | 0[7.34 µM] | ? | 0 | 0[7.34 µM] | ? | -89.1
Cc1cccn2c(=O)c3cc(C(=O)NCCc4ccccc4)c(=N)n(CCCn4ccnc4)c3nc12 | 0 | ? | 0 | 0 | 0 | 0
Nc1nc(N)nc(-c2ccc(Cl)c(Cl)c2)n1 | ? | - | 0 | ? | - | 0
CC1CCN(S(=O)(=O)c2ccc(C(=O)Nc3nnc(-c4ccncc4)o3)cc2)CC1 | ? | ? | 0 | 0 | ? | -87.7
CCCCCC(=O)N1C[C@@H](O)[C@H](n2cc(-c3ccc(F)cc3)nn2)C[C@H]1c1ccccc1 | - | - | - | - | 0 | -
CCCNC(=O)CSc1c2c(nc3ccc(Cl)cc13)CCCC2 | 0 | 0 | ? | 0 | 0 | 0
CC(=O)Nc1nc(C)c(-c2csc(Nc3cccc(C(C)=O)c3)n2)s1 | - | - | 0 | - | - | 0
CCC(C)[C@H]1CNC(=S)N1CCC12CC3CC(CC(C3)C1)C2 (some centres not stated) | 0 | - | 0 | 0 | - | -79
Cc1cc(-n2c(C)cc(C(=O)CCl)c2C)no1 | 0 | 2.82µM | 22.4µM | ? | ? | -95.6
CCOC(=O)c1cc(-c2ccccc2)n(CCCC(=O)Nc2ccc(C)c(Cl)c2)c1C | 0 | - | 0 | 0 | 0 | 0
CCc1cc(C(=O)NC2CCCc3c2cnn3-c2ccc(F)cc2F)no1 (configuration not stated) | ? | - | ? | 0 | - | -71
O=C(c1ccncc1)c1ccc(N2CCN(C3CC(=O)N(Cc4ccccc4)C3=O)CC2)cc1 (configuration not stated) | - | ? | 16µM | ? | ? | -63
